Several values for one entry are separate records, joined by “and”; a condition that tells them apart may be missing. Equal values may be shown once. Inconclusive results are not listed. A number with no mark means an inactive call. Activity calls are given as the source filed them. Calls come from the whole dose curve; as a rule, active = well fitted curve in the direction sought with a large enough effect; inconclusive = small, poorly fitted or top-dose-only effect, or another doubt; inactive = no such curve, though single readings can be large; an effect the other way counts as inactive or inconclusive. Where a SMILES comes first, the peptide text is derived from it.

This note sets out measurements from PubChem BioAssay (NCATS).

The target of test [1] is Cytochrome P450 3A7 (Homo sapiens) (UniProt P24462). Put plainly: Cytochrome P450 family 3 subfamily A member 7 (CYP3A7) small molecule antagonists: luciferase biochemical qHTS assay (AID 1963596). Note: nearly all actives have a fitted effect of over 40% in size. In a few lines:
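Biochemical CYP3A7 activity measured with P450-Glo system: luciferin formed from proluciferin substrate in NADPH-driven reaction (1 h, room temperature) after 10 min compound preincubation. Signal in relative luminescence units.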
For orientation: In qHTS, concentration-response curves come from the screen itself.

Test [2] is described as follows: Viability qHTS for spleen associated tyrosine kinase inhibitor (SYKi) naive MV4-11 cells (AID 1963823). Note: nearly all actives have a fitted effect of over 40% in size. In a few lines: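 SYK inhibitor-naive MV4-11 cells, 500 per well, exposed to compounds for 72 hr at 37 C, 5% CO2. Viability read as CellTiter-Glo luminescence after 10 min at room temperature.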
Test [3] can be described thus: Viability qHTS for spleen associated tyrosine kinase inhibitor (SYKi) drug resistant MV4-11 cells (AID 1963824). Note: nearly all actives have a fitted effect of over 35% in size. In a few lines: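 SYK inhibitor-resistant MV4-11 AML cells, 500 per well, added to predispensed compounds and incubated 72 hr at 37 C, 5% CO2. Viability measured by CellTiter-Glo luminescence after 10 min at room temperature.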
Test [4] can be described thus: Cellular viability qHTS for adrenocortical cancer (ACC) cell line SW-13 (AID 1963989).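 For activity (max response): cells grown in serum-free medium with ITS supplement; % is set by controls: 0 for no effect and ±100 for the full control effect.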 Note: nearly all actives have a fitted effect of over 65% in size. Particulars: SW-13 ACC cells viability, CellTiter-Glo, 48 h; activity (max response): stronger effect = lower value. The procedure, abridged:
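IC50 and maximal-response values come from four-parameter logistic fits of titration data. SW-13 cells in serum-free medium received compounds (up to 46 uM final) for 48 h before CellTiter-Glo luminescence.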

The nature of test [5]: Cellular viability qHTS for adrenocortical cancer (ACC) cell line NCI-H295R (AID 1963990). Note: nearly all actives have a fitted effect of over 60% in size. In a few lines: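 Adrenocortical carcinoma cells, suspended at 300 000 cells/mL in serum-free DMEM plus ITS, rested overnight before pin transfer of compound. After two days' incubation, ATP-dependent luminescence was recorded and curve-fitted.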
Potency is the fitted concentration of half-maximal effect.

Chain of Cytochrome P450 3A7 (Homo sapiens) (P24462 whole entry, looked up): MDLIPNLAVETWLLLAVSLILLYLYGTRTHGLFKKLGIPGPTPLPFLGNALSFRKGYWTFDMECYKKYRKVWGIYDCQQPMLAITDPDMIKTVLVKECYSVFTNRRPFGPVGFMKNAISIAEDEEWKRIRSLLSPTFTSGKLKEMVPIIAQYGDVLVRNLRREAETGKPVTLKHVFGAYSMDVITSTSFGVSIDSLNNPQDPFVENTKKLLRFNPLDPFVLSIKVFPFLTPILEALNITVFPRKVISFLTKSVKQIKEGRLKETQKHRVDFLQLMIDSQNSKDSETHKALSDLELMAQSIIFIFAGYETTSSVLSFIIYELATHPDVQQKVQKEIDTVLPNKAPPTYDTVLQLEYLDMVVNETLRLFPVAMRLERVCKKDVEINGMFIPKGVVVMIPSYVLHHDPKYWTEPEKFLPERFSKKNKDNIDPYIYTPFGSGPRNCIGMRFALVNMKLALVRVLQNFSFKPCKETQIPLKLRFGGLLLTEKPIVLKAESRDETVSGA

For the compound `C[C@@]12C(=O)OC(=O)[C@]1(C)C1CCC2O1`, the Potency result in test [1] is “inactive”. For the same compound, the Potency is 2.66 µM (active) in test [2], 2.99 µM (active) in test [3], 7.31 µM (active) in test [4] and 2.31 µM (active) in test [5].

For the compound `COCC(=O)Nc1c(I)c(C(=O)NCC(O)CO)c(I)c(C(=O)N(C)CC(O)CO)c1I` (centres undefined), the Potency result in test [1], in test [3] and in test [5] was “inactive” throughout. Also, the Potency in test [2] is 0.0009 µM (active). Also, the activity (max response) in test [4] is -3.53%.

On to `COc1ccccc1O`, for which the Potency result in test [1], in test [2] and in test [3] was “inactive” throughout. Besides, the Potency in test [5] is 28.2 µM (active).

Turning to `COCCc1ccccn1`, the Potency result in test [1], in test [3] and in test [5] was “inactive” each time. Besides, in test [2], the Potency is 0.075 µM (active). Moreover, in test [4], the activity (max response) was -6%.

Consider `CN(C(=O)C(Cl)Cl)c1ccc(OC(=O)c2ccco2)cc1`, for which the Potency result in test [1], in test [2], in test [3] and in test [5] was “inactive” each time. Besides, the activity (max response) in test [4] was -5.24%.

Take `O=C(O)[C@H](O)c1ccccc1`: the Potency result in test [1], in test [2], in test [3] and in test [5] was “inactive” each time. For the same compound, in test [4], the activity (max response) was 6.97%.

Consider `O=C(O)Cc1sc(-c2ccccc2)nc1-c1ccc(Cl)cc1`, for which the Potency result in test [1], in test [2], in test [3] and in test [5] was “inactive” throughout.

Regarding `Cc1nc(-c2cn3c(n2)-c2ccc(-c4cnn(C(C)(C)C(N)=O)c4)cc2OCC3)n(C(C)C)n1`, the Potency result in test [1] was “inactive”. The results for the Potency in test [2], in test [3] and in test [5] were 0.148 µM (active), 2.59 µM (active) and 2.51 µM (active), respectively.

For the compound `CNCCC(Oc1ccccc1OC)c1ccccc1` (centres undefined), the Potency result in test [1], in test [2], in test [3] and in test [5] was “inactive” each time.

Regarding `CC(=O)N[C@@H](CO)C(=O)N[C@@H](CC(=O)O)C(=O)N[C@@H](CCCCN)C(=O)N1CCC[C@H]1C(=O)O` (Ac-SDKP-OH), the Potency entry in test [1], in test [2], in test [3] and in test [5] was “inactive” each time.

Take `CCCCCCCCCCCCCCCCO`: the Potency entry in test [1], in test [2], in test [3] and in test [5] was “inactive” each time.

For `CC(=O)CCC(=O)O`, the Potency result in test [1], in test [2], in test [3] and in test [5] was “inactive” in each case.

Consider `CCCCOC(=O)CCCCCCCCC(=O)OCCCC`, for which the Potency entry in test [1], in test [2], in test [3] and in test [5] was “inactive” each time.

Consider `C=C(CC)C(=O)c1ccc(OCC(=O)O)c(Cl)c1Cl`, for which the Potency result in test [1] was “inactive”. Besides, the Potency is 13.3 µM (active) in test [2], 15 µM (active) in test [3] and 9.2 µM (active) in test [5].

In the case of `Cc1cc(NC(=O)C2=C(O)c3ccccc3S(=O)(=O)N2C)no1`, the Potency entry in test [1], in test [2], in test [3] and in test [5] was “inactive” each time.

Regarding `CN(C)C(=O)Oc1ccc[n+](C)c1`, the Potency entry in test [1], in test [2], in test [3] and in test [5] was “inactive” throughout.

`FC(F)(F)C(Cl)Br` (centres undefined): the Potency result in test [1], in test [2], in test [3] and in test [5] was “inactive” throughout.

With `CN1CCN(c2cc3c(nn2)Oc2ccccc2N3C)CC1`, the Potency entry in test [1], in test [2], in test [3] and in test [5] was “inactive” throughout.

In the case of `CN1N=C(C(N)=O)CCC1=O`, the Potency result in test [1], in test [2], in test [3] and in test [5] was “inactive” each time.

On to `Cc1ccc(S(=O)(=O)NC(=O)NC2CCCCC2)cc1`, for which the Potency result in test [1], in test [2], in test [3] and in test [5] was “inactive” in each case.

With `O=c1[nH]c2cc(C(F)(F)F)c(N3CCOCC3)cc2n(CP(=O)(O)O)c1=O`, the Potency entry in test [1], in test [2], in test [3] and in test [5] was “inactive” each time.

On to `C[C@H]1C[C@H](O)c2ccsc2S1(=O)=O`, for which the Potency result in test [1], in test [2], in test [3] and in test [5] was “inactive” each time.

Turning to `COC(=O)c1cc(S(N)(=O)=O)ccc1OC`, the Potency entry in test [1], in test [2], in test [3] and in test [5] was “inactive” in each case.

Turning to `C[C@H]1NCc2cc(-c3ccc4c(=O)c(C(=O)O)cn(C5CC5)c4c3OC(F)F)ccc21`, the Potency result in test [1], in test [2], in test [3] and in test [5] was “inactive” each time.

Turning to `NC(=O)c1cn(Cc2c(F)cccc2F)nn1`, the Potency entry in test [1], in test [2], in test [3] and in test [5] was “inactive” in each case.

As for `COC(=O)c1ccc(O)cc1`, the Potency result in test [1], in test [2], in test [3] and in test [5] was “inactive” each time.

For the compound `CC1(C)Oc2ccc(C#N)cc2[C@@H](N2CCCC2=O)[C@@H]1O`, the Potency entry in test [1], in test [2], in test [3] and in test [5] was “inactive” in each case.

Turning to `CC(C)(C)c1cc(C=O)cc(C(C)(C)C)c1O`, the Potency result in test [1], in test [2], in test [3] and in test [5] was “inactive” in each case.

In the case of `CCn1c(=O)c(-c2ccc(-c3cncs3)cc2Cl)cc2cnc(Nc3ccc(N4CCN(C)CC4)cc3)nc21`, the Potency in test [1] is 3.01 µM (active); in test [2], 0.291 µM (active); in test [3] it was 0.461 µM (active). Moreover, the Potency result in test [5] is “inactive”.

On to `CC1(C)[C@@H]2CC[C@@]1(C)C(=O)C2`, for which the Potency entry in test [1], in test [2], in test [3] and in test [5] was “inactive” in each case.

Consider `C[C@H]1O[C@@H](n2cc(F)c(=O)[nH]c2=O)[C@H](O)[C@@H]1O`, for which the Potency result in test [1] and in test [5] was “inactive” in each case. In addition, the Potency in test [2] is 3.76 µM (active) and 2.35 µM (active); in test [3] it was 2.11 µM (active) and 1.05 µM (active).

For `O=c1[nH]c(=O)n([C@H]2C[C@H](O)[C@@H](CO)O2)cc1C(F)(F)F`, the Potency result in test [1] and in test [5] was “inactive” throughout. In addition, the Potency in test [2] was 2.11 µM (active) and 1.66 µM (active); in test [3], 2.11 µM (active) and 2.35 µM (active).

Consider `CCn1c(=O)c(-c2ccn[nH]2)cc2c(C)nc(N)nc21`, for which, in test [1], the Potency result is “inactive”. Moreover, the Potency was 1.46 µM (active) in test [2], 2.91 µM (active) in test [3] and 7.08 µM (active) in test [5].

Take `O=C(N[C@H]1CCC[C@H](CO)C1)C1CCN(c2nc3cc(Cl)c(-c4ccc(Cl)cc4)cc3o2)CC1`: the Potency result in test [1] is “inactive”. The Potency in test [2] is 16.6 µM (active); in test [3], 16.6 µM (active); in test [5] it was 12.6 µM (active).

In the case of `C/C(=N\O)c1ccc(OCC(=O)N2CCCCC2)cc1`, the Potency entry in test [1], in test [2], in test [3] and in test [5] was “inactive” in each case.

Regarding `CC1(C)OC[C@@H]2O[C@@]3(C(=O)O)OC(C)(C)O[C@H]3[C@@H]2O1`, the Potency result in test [1], in test [2], in test [3] and in test [5] was “inactive” each time.
